Our source for the AC50 and outcome values is PubChem BioAssay (EPA / NIEHS).

Inconclusive results are not listed. Calls of active or inactive are those of the source. Rule for the calls: active = hit-call score of the fitted dose curve at least 0.9, where 1 is the maximum; inconclusive = response in the unintended direction; inactive = score below 0.9.

The AC50 is the concentration at which the activity in the assay is half-maximal.

rat Monoamine Oxidase, MAO-B, Central (MAOBC), Maob (gene 25750), sequence (P19643 whole entry, looked up): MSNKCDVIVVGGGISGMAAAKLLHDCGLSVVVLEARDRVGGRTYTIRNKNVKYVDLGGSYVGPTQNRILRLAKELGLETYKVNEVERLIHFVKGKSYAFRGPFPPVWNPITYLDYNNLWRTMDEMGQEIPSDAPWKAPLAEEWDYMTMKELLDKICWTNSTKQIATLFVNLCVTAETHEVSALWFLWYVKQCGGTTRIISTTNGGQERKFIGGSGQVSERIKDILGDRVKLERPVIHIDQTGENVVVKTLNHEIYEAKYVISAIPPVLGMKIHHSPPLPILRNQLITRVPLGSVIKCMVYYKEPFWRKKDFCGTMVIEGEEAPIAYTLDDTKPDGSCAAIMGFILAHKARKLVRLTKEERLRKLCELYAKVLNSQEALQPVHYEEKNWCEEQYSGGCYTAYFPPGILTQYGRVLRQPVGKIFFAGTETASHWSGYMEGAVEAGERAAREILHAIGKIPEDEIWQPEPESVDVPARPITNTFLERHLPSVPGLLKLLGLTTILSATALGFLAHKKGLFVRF
rat Adenylate Cyclase, Forskolin Stimulated, Adcy5 (gene 64532), sequence (Q04400 whole entry, looked up): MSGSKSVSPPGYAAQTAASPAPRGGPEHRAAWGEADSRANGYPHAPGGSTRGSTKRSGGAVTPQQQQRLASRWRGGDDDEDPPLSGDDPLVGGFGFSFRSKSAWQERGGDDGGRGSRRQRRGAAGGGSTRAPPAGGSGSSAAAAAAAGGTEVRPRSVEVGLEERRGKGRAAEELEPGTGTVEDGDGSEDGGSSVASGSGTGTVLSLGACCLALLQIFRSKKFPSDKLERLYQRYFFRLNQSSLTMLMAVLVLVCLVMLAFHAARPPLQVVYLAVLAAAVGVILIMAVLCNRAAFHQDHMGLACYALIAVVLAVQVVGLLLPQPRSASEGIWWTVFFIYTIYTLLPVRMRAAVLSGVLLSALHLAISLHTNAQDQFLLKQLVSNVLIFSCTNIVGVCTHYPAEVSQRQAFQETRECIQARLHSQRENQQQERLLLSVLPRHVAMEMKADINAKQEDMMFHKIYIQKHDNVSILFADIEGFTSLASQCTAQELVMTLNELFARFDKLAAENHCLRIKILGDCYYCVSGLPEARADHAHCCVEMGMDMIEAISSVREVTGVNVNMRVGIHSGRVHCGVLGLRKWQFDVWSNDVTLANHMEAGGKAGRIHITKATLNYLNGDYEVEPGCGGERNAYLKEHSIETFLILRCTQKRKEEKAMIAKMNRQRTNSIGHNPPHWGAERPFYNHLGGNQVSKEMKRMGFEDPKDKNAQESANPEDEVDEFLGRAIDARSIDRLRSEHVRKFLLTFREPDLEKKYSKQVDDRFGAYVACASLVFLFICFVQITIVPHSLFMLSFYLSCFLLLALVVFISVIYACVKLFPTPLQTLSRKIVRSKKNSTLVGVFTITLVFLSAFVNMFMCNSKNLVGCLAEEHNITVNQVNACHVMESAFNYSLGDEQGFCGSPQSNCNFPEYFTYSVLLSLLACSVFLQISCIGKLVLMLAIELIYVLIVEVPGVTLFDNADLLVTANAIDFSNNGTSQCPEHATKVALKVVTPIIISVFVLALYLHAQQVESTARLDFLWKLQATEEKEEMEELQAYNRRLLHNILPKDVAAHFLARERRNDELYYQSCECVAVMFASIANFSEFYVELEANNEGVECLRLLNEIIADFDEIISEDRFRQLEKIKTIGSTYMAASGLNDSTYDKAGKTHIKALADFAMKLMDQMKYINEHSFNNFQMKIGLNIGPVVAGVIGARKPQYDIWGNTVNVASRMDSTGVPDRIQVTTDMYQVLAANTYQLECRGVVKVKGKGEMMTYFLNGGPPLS
rat Acetylcholinesterase (AChE), Ache (gene 83817), sequence (P37136 whole entry, looked up): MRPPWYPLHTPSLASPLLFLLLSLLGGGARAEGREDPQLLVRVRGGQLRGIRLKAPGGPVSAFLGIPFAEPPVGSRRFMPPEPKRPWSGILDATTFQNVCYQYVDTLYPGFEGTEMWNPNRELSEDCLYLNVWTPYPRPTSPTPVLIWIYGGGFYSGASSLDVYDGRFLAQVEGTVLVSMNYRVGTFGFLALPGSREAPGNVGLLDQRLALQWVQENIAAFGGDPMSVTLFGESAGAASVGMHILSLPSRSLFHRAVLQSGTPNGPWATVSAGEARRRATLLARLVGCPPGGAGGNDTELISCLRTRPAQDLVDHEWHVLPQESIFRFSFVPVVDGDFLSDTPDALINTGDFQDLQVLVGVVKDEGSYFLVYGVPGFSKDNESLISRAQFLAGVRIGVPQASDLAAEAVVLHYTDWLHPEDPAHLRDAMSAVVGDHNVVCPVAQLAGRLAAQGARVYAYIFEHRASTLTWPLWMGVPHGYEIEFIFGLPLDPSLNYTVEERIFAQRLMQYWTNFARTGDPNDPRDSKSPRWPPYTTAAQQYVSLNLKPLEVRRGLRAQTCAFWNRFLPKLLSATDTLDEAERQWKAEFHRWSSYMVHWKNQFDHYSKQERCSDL
rat Constitutive Nitric Oxide Synthase (CNOS), Nos1 (gene 24598), sequence (P29476 whole entry, looked up): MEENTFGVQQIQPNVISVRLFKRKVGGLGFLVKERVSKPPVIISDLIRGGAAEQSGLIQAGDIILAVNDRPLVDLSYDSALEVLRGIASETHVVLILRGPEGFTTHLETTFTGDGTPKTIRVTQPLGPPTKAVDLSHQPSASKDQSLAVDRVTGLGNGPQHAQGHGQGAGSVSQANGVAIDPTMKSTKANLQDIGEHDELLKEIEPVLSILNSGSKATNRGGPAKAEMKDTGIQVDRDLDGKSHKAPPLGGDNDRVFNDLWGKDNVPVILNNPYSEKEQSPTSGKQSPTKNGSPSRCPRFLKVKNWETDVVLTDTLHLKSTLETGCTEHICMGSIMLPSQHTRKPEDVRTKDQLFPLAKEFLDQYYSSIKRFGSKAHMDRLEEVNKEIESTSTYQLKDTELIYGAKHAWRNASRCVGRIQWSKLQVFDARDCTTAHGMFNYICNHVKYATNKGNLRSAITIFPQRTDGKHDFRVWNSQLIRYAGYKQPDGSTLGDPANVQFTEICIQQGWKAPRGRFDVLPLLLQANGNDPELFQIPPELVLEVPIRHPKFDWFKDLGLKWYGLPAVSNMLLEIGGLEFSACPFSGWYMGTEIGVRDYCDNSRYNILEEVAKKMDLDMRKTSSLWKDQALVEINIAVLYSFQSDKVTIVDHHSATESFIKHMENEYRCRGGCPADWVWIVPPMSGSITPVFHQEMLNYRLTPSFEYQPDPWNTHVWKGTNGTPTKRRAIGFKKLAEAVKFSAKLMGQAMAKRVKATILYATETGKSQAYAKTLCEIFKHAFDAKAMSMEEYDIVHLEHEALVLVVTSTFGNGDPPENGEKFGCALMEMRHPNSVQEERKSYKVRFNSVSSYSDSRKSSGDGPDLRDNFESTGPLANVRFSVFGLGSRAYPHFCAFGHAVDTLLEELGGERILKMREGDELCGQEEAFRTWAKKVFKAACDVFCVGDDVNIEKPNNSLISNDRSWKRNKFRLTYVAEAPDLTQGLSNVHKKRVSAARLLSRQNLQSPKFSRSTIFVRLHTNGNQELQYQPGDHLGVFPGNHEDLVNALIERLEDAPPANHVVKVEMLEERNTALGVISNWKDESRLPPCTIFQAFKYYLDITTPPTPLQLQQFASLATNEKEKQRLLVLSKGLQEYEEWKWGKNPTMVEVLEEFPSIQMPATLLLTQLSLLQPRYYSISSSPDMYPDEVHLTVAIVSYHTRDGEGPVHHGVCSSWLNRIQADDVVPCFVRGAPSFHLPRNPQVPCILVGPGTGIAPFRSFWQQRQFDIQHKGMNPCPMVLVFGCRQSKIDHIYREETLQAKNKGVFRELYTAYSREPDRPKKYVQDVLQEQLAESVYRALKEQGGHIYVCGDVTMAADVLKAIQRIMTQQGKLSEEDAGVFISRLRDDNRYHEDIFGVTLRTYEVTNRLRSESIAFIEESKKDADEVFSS

The target in one test is rat Adenylate Cyclase, Forskolin Stimulated, Adcy5 (gene 64532) (UniProt Q04400). The test is described as follows: NVS_ENZ_rACFSKBinding: NovaScreen (NVS) Enzymatic Assay for rat Adenylate Cyclase, Forskolin Stimulated (AID 2283232). The method, then:
NVS_ENZ_rACFSKBinding is a biochemical, single-readout assay that uses extracted gene-proteins from Rat forebrain membranes in a tissue-based cell-free assay. Measurements were taken 1 hour after chemical dosing in a 48-well plate.NVS_ENZ_rACFSKBinding is one of one assay component(s) measured or calculated from the NVS_ENZ_rACFSKBinding assay. It is designed to make measurements of enzyme activity, a form of enzyme reporter, as detected with scintillation counting signals by Filter-based radiodetection technology.Data from the assay component NVS_ENZ_rACFSKBinding was analyzed into 1 assay endpoint. This assay endpoint, NVS_ENZ_rACFSKBinding, was analyzed in the positive analysis fitting direction relative to DMSO as the negative control and baseline of activity. Using a type of enzyme reporter, loss-of-signal activity can be used to understand changes in the enzymatic activity as they relate to the gene Adcy5. Furthermore, this assay endpoint can be referred to as a primary readout, because this assay has produced multiple assay endpoints where this one serves a enzymatic activity function. To generalize the intended target to other relatable targets, this assay endpoint is annotated to the lyase intended target family, where the subfamily is adenylyl cyclase.
(§1) Binding assays used specific radioligands (tritiated, iodinated) with non-radioactive competitive displacement ligands in agonist or antagonist protocols (as indicated) and various reference compounds and inhibitors to titrate specific binding to receptors and transporters. Most enzyme assays (CYPs, kinases, phosphatases, proteases, HDACs) used recombinant protein and specific substrates (fluorescence mostly, some colorimetric and radioactive) and inhibitors, followed by a biochemical separation of substrate and product. All assays for the biochemical HTS were initially run in duplicate at a single concentration (10 uM for CYP450 assays and 25 uM for all others). Assay-chemical combinations meeting a pre-defined threshold (e.g., 30% inhibition and other criteria defined below) were then run in singleton concentration-response format with maximum concentration of 20 uM for CYPs and 50 uM for all others. Each assay was run with positive and negative controls, and concurrent controls on every plate. The follow-up (secondary) screen tested active chemical-pairs in concentration series, as well as a few additional assays not tested in the primary screen, some selected negative inactives, and several cases re-run in the concentration series for confirmatory purposes.
Regarding `COP(=O)(OC)OC(Br)C(Cl)(Cl)Br` (stereo unspecified), the AC50 was 14.6 µM (active).

Take `S=C1NCCN1`: the result was inactive.

`N#CSCSC#N`: the AC50 was 25 µM (active).

The next test has as its target rat Acetylcholinesterase (AChE), Ache (gene 83817) (UniProt P37136). The test is described as follows: NVS_ENZ_rAChE: NovaScreen (NVS) Enzymatic Assay for rat Acetylcholinesterase (AChE) (AID 2283233). In a few lines: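 Compounds first screened at 25 uM in duplicate, then those passing threshold tested in concentration series up to 50 uM, against AChE from rat brain membranes. Enzyme activity read by absorbance at 0.33 h; inhibition scored versus DMSO.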
On to `COP(=O)(OC)OC(Br)C(Cl)(Cl)Br` (stereo unspecified), for which the AC50 was 1.01 µM (active).

As to `O=[N+]([O-])c1cc(C(F)(F)F)c(Cl)c([N+](=O)[O-])c1Nc1ncc(C(F)(F)F)cc1Cl`, the compound was classed as inactive.

Consider `S=C1NCCN1`, for which the AC50 was 14.3 µM (active).

In the next test the target is rat Constitutive Nitric Oxide Synthase (CNOS), Nos1 (gene 24598) (UniProt P29476). In words: NVS_ENZ_rCNOS: NovaScreen (NVS) Enzymatic Assay for rat Constitutive Nitric Oxide Synthase (CNOS) (AID 2283236). The method, boiled down:
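Single 25 uM duplicate screen, then concentration series to 50 uM for chemicals meeting threshold. Rat brain membrane-derived CNOS activity detected radiometrically by filtration and scintillation counting, 1 h after compound addition; DMSO as baseline.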
In the case of `CN(C)[C@@H]1C(=O)C(C(N)=O)=C(O)[C@@]2(O)C(=O)C3=C(O)c4c(O)cccc4[C@@](C)(O)[C@H]3[C@H](O)[C@@H]12`, the half-maximal activity concentration (AC50) is 5.33 µM (active).

On to `Nc1c(Cl)cc([N+](=O)[O-])cc1Cl`, for which the result was inactive.

Turning to `CC(C)[C@H](C(=O)O[C@H](C#N)c1cccc(Oc2ccccc2)c1)c1ccc(Cl)cc1`, the compound was called inactive.

A further test concerns rat Monoamine Oxidase, MAO-A, Peripheral (MAOAP), gene 29253. The test is described as follows: NVS_ENZ_rMAOAP: NovaScreen (NVS) Enzymatic Assay for rat Monoamine Oxidase, MAO-A, Peripheral (MAOAP) (AID 2283237). As for the experimental part:
(§2) NVS_ENZ_rMAOAP is a biochemical, single-readout assay that uses extracted gene-proteins from Rat liver mitochondrial membranes in a tissue-based cell-free assay. Measurements were taken 1.17 hours after chemical dosing in a 96-well plate.NVS_ENZ_rMAOAP is one of one assay component(s) measured or calculated from the NVS_ENZ_rMAOAP assay. It is designed to make measurements of enzyme activity, a form of enzyme reporter, as detected with scintillation counting signals by Lysate-based radiodetection technology.Data from the assay component NVS_ENZ_rMAOAP was analyzed into 1 assay endpoint. This assay endpoint, NVS_ENZ_rMAOAP, was analyzed in the positive analysis fitting direction relative to DMSO as the negative control and baseline of activity. Using a type of enzyme reporter, loss-of-signal activity can be used to understand changes in the enzymatic activity as they relate to the gene Maoa. Furthermore, this assay endpoint can be referred to as a primary readout, because this assay has produced multiple assay endpoints where this one serves a enzymatic activity function. To generalize the intended target to other relatable targets, this assay endpoint is annotated to the oxidoreductase intended target family, where the subfamily is monoamine oxidase.
as §1, with “Assay-chemical combinations meeting a pre-defined threshold (e.g., 30% inhibition and other criteria defined below) were then run in singleton concentration-response format with maximum concentration of 20 uM for CYPs and 50 uM for all others.” left out
As for `C[Si](Cn1cncn1)(c1ccc(F)cc1)c1ccc(F)cc1`, the AC50 is 25 µM (active).

As for `CN(C)C(=O)Nc1cccc(C(F)(F)F)c1`, the AC50 is 25 µM (active).

Consider `Nc1c(Cl)cc([N+](=O)[O-])cc1Cl`, for which the AC50 was 18 µM (active).

Consider `CC[C@H](C)[C@H]1O[C@]2(C=C[C@@H]1C)C[C@@H]1C[C@@H](C/C=C(\C)[C@@H](O[C@H]3C[C@H](OC)[C@@H](O[C@H]4C[C@H](OC)[C@@H](NC)[C@H](C)O4)[C@H](C)O3)[C@@H](C)/C=C/C=C3\CO[C@@H]4[C@H](O)C(C)=C[C@@H](C(=O)O1)[C@]34O)O2`, for which the compound was classed as inactive.

A further test addresses rat Monoamine Oxidase, MAO-B, Central (MAOBC), Maob (gene 25750) (UniProt P19643). The test is described as follows: NVS_ENZ_rMAOBC: NovaScreen (NVS) Enzymatic Assay for rat Monoamine Oxidase, MAO-B, Central (MAOBC) (AID 2283238). The method, then:
as §2, with “NVS_ENZ_rMAOBC” for “NVS_ENZ_rMAOAP”, “brain” for “liver mitochondrial membranes”, “plate.NVS_ENZ_rMAOBC” for “plate.NVS_ENZ_rMAOAP”, “NVS_ENZ_rMAOBC,” for “NVS_ENZ_rMAOAP,”, “Maob.” for “Maoa.”
as §1
As to `COP(=O)(OC)OC(Br)C(Cl)(Cl)Br` (stereo unspecified), the outcome was inactive.

Turning to `Nc1c(Cl)cc([N+](=O)[O-])cc1Cl`, the AC50 was 15.3 µM (active).

Consider `CC[C@H](C)[C@H]1O[C@]2(C=C[C@@H]1C)C[C@@H]1C[C@@H](C/C=C(\C)[C@@H](O[C@H]3C[C@H](OC)[C@@H](O[C@H]4C[C@H](OC)[C@@H](NC)[C@H](C)O4)[C@H](C)O3)[C@@H](C)/C=C/C=C3\CO[C@@H]4[C@H](O)C(C)=C[C@@H](C(=O)O1)[C@]34O)O2`, for which the compound was classed as inactive.
